From PubChem BioAssay (NCI)
Compounds without any hit were thinned out: in the full panel of roughly 83,000, 20% have a hit.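 Cells were grown in 96-well plates and exposed to the test compound at a single concentration for 48 hours; results are reported as percent growth, with values below 10 considered active.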 Values without a mark were called inactive. Active and inactive are the calls of the source.

Each compound was assayed on OVCAR-8 ovarian (assay: NCI-60 one-dose screen, 48 h (100 = growth as untreated, 0 = no growth, -100 = all killed)). Conditions: 10 µM unless noted.
`CCCOC(=O)N[C@H]1CCc2c(Br)c(OC)c(OC)c(OC)c2-c2ccc(SC)c(=O)cc21` was tested, and the growth was 13.4%.
For `CCOC(=O)[C@@H](C)C[C@H](Cc1ccccc1)NC(=O)c1csc([C@@H](C[C@H](C(C)C)N(C)C(=O)[C@@H](NC(=O)[C@H]2CCCCN2C)C(C)(C)CC)OC(C)=O)n1`, the growth was 10.6%.
In the case of `CN1CC(CNC(=O)OCc2ccccc2)CC2c3cccc4c3c(cn4C)CC21` (stereo unspecified), the growth is reported as 62.4%.
`COc1ccc(NC([Se])=NC23CC4CC(CC(C4)C2)C3)cc1` was tested, and the growth was -0.307% (active).
Compound `ClCCN(CCCl)c1ccc(/C=N\N=C\c2ccc(N(CCCl)CCCl)cc2)cc1` has a growth of 33.8%.
Compound `C[C@@]12CC=C3c4nc(Nc5cccc(O)c5)sc4CC[C@]3(C)[C@H]1CC[C@]1(C)C(=O)CC[C@@H]21` has a growth of 17.9%.
For `O=[N+]([O-])/C=C\c1ccc(Cl)c(Cl)c1`, the growth was 66.1%.
Work on `CC(C)OC(=O)[C@H](C)NP(=O)(Oc1ccccc1)C1CCCN(O)C1=O` (stereo partly specified) yielded a growth of 106%.
With `COC(=O)CCC1=C(C)c2cc3[n-]c(cc4nc(cc5[n-]c(cc1n2)c(CCC(=O)OC)c5C)C=C4C)cc3C.[Cd+2]` the growth was 68.7%.
With `C=CCn1cc(C=C2C(=O)N(C)C(=O)N(C)C2=O)c2ccccc21` the growth was 83.1%.
`COC(=O)[C@@H](C)C[C@H](Cc1ccccc1)NC(=O)c1nc([C@@H](C[C@H](C(C)C)N(C)C(=O)[C@@H](NC(=O)[C@H]2C[C@H](O)CCN2C)C(C)C)OC(C)=O)sc1C(C)C` showed a growth of 10.6%.
`N#CC1C(C#N)C2CCC1C1C2N1c1ccccc1` (stereo unspecified) gave a growth of 114%.
`CC(C)(NC(=O)O[C@@H]1CN2CCC1CC2)c1csc(-c2ccc(F)cc2)n1` was tested, and the growth was 102%.
`CCC(C)(C)[C@H](NC(=O)[C@H]1CCCCN1C)C(=O)N(C)[C@H](C[C@@H](OC(C)=O)c1nc(C(=O)N[C@@H](Cc2ccccc2)C[C@H](C)C(=O)O)cs1)C(C)C` gave a growth of 14.2%.
Work on `C[C@]12CCc3sc(-c4ccccc4O)nc3C1=CC[C@@H]1[C@@H]2CC[C@]2(C)C(=O)CC[C@@H]12` yielded a growth of 105%.
`CCOC(=O)N1CC1` was tested, and the growth was 101%.
`N#CC1(C#N)C(c2ccc(N(CCCl)CCCl)cc2)OC23CCCCC2C1(C#N)C(=N)O3` (stereo unspecified) was tested, and the growth was 80.6%.
With `C=CCCCN=C=S` the growth was 89.6%.
Compound `Cc1cccc(N2CCN(C(C)C#N)CC2)c1` (stereo unspecified) has a growth of 106%.
`O=C(Nc1ccc([N+](=O)[O-])cc1)C(Cl)(Cl)Cl` showed a growth of 100%.
For `COP(=S)(N1CC1)N1CC1`, the growth was 135%.
In the case of `O=C(N/N=C\c1ccc(N(CCCl)CCCl)cc1)c1cccc([N+](=O)[O-])c1`, the growth is reported as 63.4%.
For `CC(=O)OC[C@]1(C)C=C2C(=O)[C@](C)(O)C3(CC3)C(C)=C2[C@H]1O`, the growth was -0.446% (active).
`CS(=O)(=O)CCN1CC2CCCC(C2)C1` was tested, and the growth was 104%.
In the case of `CCOC(=O)[C@@H](C)C[C@H](Cc1ccccc1)NC(=O)c1csc([C@@H](C[C@H](C(C)C)N(C)C(=O)[C@@H](NC(=O)[C@H]2C[C@H](O)CCN2C)C(C)C)OC(C)=O)n1`, the growth is reported as 14.8%.
`CNCc1cccnc1` gave a growth of 103%.
`Cn1cc(C=O)c2nccnc21` showed a growth of 104%.
`Cc1cc(N(CCCl)CCCl)ccc1C=Nc1ccccc1-c1ccccc1` showed a growth of 74%.
Work on `CNC(=O)Oc1ccc2c(c1)OCO2` yielded a growth of 101%.
For `COc1ccc(N(CC(=O)NCCC[Te]c2ccccc2)C(=O)CCSC2=C(C)C(=O)c3ccccc3C2=O)cc1`, the growth was 8.05% (active).
With `Cn1cccc1C1CC(=O)N(CCC[Se]C#N)C1=O` (stereo unspecified) the growth was -51.5% (active).
For `CC1(C)[C@H](O)[C@H](F)C[C@@]2(C)Oc3ccc(C(=O)Nc4ccc5c(c4)NC(=O)C54CCN(CCCCC#N)CC4)cc3C[C@H]12`, the growth was 62.5%.
In the case of `CCOC(=O)[C@@H](C)C[C@H](Cc1ccccc1)NC(=O)c1nc([C@@H](C[C@H](C(C)C)N(C)C(=O)[C@@H](NC(=O)[C@H]2CCCCN2C)C(C)C)OC(C)=O)sc1CCOCc1ccccc1`, the growth is reported as -19.3% (active).
Work on `C[C@]12CCc3sc(-c4cccc(F)c4)nc3C1=CC[C@@H]1[C@@H]2CC[C@]2(C)C(=O)CC[C@@H]12` yielded a growth of 28.5%.
`COC(=O)[C@H](C[C@H](Cc1ccccc1)NC(=O)c1csc([C@@H](C[C@H](C(C)C)N(C)C(=O)[C@@H](NC(=O)[C@H]2CCCCN2C)C(C)C)OC(C)=O)n1)NC(=O)OCc1ccccc1` gave a growth of 22% [8.5 µM].
`C[C@]12CC[C@H]3[C@@H](C[C@@H]4SC(Nc5ccccc5)=N[C@@]45CC(O)CC[C@]35C)[C@@H]1CCC2O` (stereo partly specified) was tested, and the growth was -8.95% (active).
